PubChem BioAssay AID916 (National Center for Advancing Translational Sciences (NCATS), 2007)
Inconclusive results are not listed. Calls of active or inactive are those of the source. Calls follow the shape of the dose curve; as a rule, active = well fitted activation curve with a large enough effect in the signal ratio, with a control signal flat (not every such curve was filed as active); inconclusive = small, poorly fitted or top-dose-only effect, or a change in a side signal; inactive = flat fitted curve, though single readings scatter; the % refers to the signal ratio.

Assay: Confirmation Concentration-Response Assay for Cell signaling CRE-BLA (Fsk stim)
Conditions: CHO CRE-bla reporter (cAMP response element driving beta-lactamase), NKH477 EC10 stim, FRET ratio; series mostly up to 38.3 µM
From the text: NIH Molecular Libraries Screening Centers Network [MLSCN] NIH Chemical Genomics Center [NCGC] MLSCN Grant: 1X01MH079867-01 Assay Provider: Marshall W. Nirenberg, U.S. National Heart, Lung and Blood Institute CRE beta-lactamase Assay Overview Memories persist for different lengths of time, from seconds or minutes to a lifetime. There are two kinds of memory: short-term memory (STM) and long-term memory (LTM). STM lasts for minutes to hours, which maybe mediated by modifications of molecules involved in synaptic functions. LTM lasts for days or longer, and may be due to the formation of new synapses or restructuring of existing synapses. LTM, but not STM, requires gene transcription and synthesis of proteins. CREB (cyclic-AMP Responsive Element Binding Protein) is one of the candidates plays an important role for enhancement of some types of LTM. CREB, a family of transcription factors, regulates the transcription of genes containing cAMP Responsive Elements (CRE). CRE is a nucleotide sequence often found in the promoter regions of genes that are binding sites for CREB. Using a beta-lactamase reporter-gene under control of cAMP responsive element, a cell-based assay [CellSensor(TM) CRE-bla CHO developed by Invitrogen Corp.] was used to measure forskolin-induced signaling. The selected compounds were measured for their ability to modulate positively the action of EC10 NKH 477, a water soluble forskolin, on reporter gene activity. Compounds were screened in a titration series in 1536-well format. Positive modulators were identified based on the AC50 values derived from the screening data.
NCGC Assay Protocol Summary 2000 cells/5uL in Opti-MEM medium containing 0.5% dialyzed FBS, 0.1 mM NEAA, 1 mM sodium pyruvate and 10 mM HEPES was dispensed into 1536-well plates and cells were cultured at 37 degrees Celsius overnight. Next day 23 nL of compounds or DMSO were delivered to each well using a pin tool, and 1uL of EC10 level of NKH 477, or EC100 level of IBMX, a PDE inhibitor, in the present of NKH 477, or assay medium was added. And then the plates were incubated at 37 degrees Celsius for 3 hours. 1 uL of CCF4-dye mixture was added to each well. After incubated at room temperature for 2 hours the plates were measured on an EnVision plate reader at Excitation 405nm, Emission1=460nm and Emission 2=530nm. The %Activity was determined from the ratio of 460nm/530nm. Keywords: NIH Roadmap, MLSCN, MLSMR, qHTS, NCGC, CRE, beta-lactamase reporter-gene assay.

For `Cc1cc(-c2nnc3n2N=C(c2ccc(-c4ccccc4)cc2)CS3)n[nH]1`, which Potency is on record?
Its Potency is 12.6 µM (active).

For `Cc1ccc(Nc2c3c(nc4ncnn24)CCC3)cc1`, which Potency is on record?
The Potency was “inactive”.

Which Potency does the source give for `COC(=O)c1ccc(CSc2ccc3nnc(-c4cccc(F)c4)n3n2)o1` here?
Its Potency is 15.8 µM (active).

For `COc1cc(C2NC(=O)NC(C)=C2C(=O)OC(C)(C)C)ccc1OCC(N)=O` (stereo not given), which Potency is on record?
Its Potency is “inactive”.

For `O=C(Nc1ccccc1O)c1cc(S(=O)(=O)N2CCOCC2)ccc1Cl`, which Potency is on record?
Its Potency is “inactive”.

With `Cc1cc(C)nc(N2CCN(c3nc(C)nc4c3oc3ccccc34)CC2)n1` as the compound, how does the Potency read?
The Potency was “inactive”.

With `CCN(CC)c1nc2ccccc2n2cnnc12` as the compound, how does the Potency read?
Its Potency is 15.8 µM (active).

For `Cc1nn(-c2ccccc2)c2sc(C(=O)N(CC(=O)NC(C)(C)C)Cc3ccco3)cc12`, which Potency is on record?
Its Potency is 7.94 µM (active).

With `CC1CCc2c(sc3nc(C4CC4)nc(SCC(=O)NCc4ccco4)c23)C1` (stereo not given) as the compound, how does the Potency read?
The Potency was “inactive”.

With `COc1cc(-c2cc(=O)c3ccccc3o2)ccc1O` as the compound, how does the Potency read?
The Potency was 15.8 µM (active).

Which Potency does the source give for `Cn1c(/C(C#N)=C/Nc2ccccn2)nc2ccccc21` here?
Its Potency is “inactive”.

For `CC[C@]1(O)C[C@@H]2CN(CCc3c([nH]c4ccccc34)[C@](C(=O)OC)(c3cc4c(cc3OC)N(C=O)[C@H]3[C@@](O)(C(=O)OC)[C@H](C(=O)OC)[C@@]5(CC)C=CCN6CC[C@]43[C@H]65)C2)C1`, which Potency is on record?
Its Potency is 0.501 µM (active).

Which Potency does the source give for `Cc1sc2nc(SCc3nc4ccccc4[nH]3)n(Cc3ccco3)c(=O)c2c1C` here?
The Potency was 1.26 µM (active).

For `O=S(=O)(Nc1cccc(-c2nc3cccnc3s2)c1)c1ccc2c(c1)OCCO2`, which Potency is on record?
The Potency was 10 µM (active).

For `CN1C(=O)NC(c2ccccc2)C2=C1CN(Cc1ccccc1)C2=O` (stereo not given), which Potency is on record?
Its Potency is “inactive”.

Which Potency does the source give for `Cc1cc(N2CCN(S(=O)(=O)c3ccc4c(c3)OCCO4)CC2)n2ncnc2n1` here?
Its Potency is 3.16 µM (active).

With `CSc1nc2ccc(Nc3nc(N4CCOCC4)nc(N4CCOCC4)n3)cc2s1` as the compound, how does the Potency read?
The Potency was 12.6 µM (active).

Which Potency does the source give for `Nc1nc(CSCc2ccccc2)nc(N2CCOCC2)n1` here?
The Potency was “inactive”.

For `CCc1nc(SCC(=O)N2CCc3ccccc32)c2oc3ccccc3c2n1`, which Potency is on record?
Its Potency is 10 µM (active).

For `CC[C@]1(O)C[C@@H]2CN(CCc3c([nH]c4ccccc34)[C@](C(=O)OC)(c3cc4c(cc3OC)N(C)[C@H]3[C@](O)(C(=O)OC)[C@@H](C(=O)OC)[C@@]5(CC)C=CCN6CC[C@@]43[C@@H]65)C2)C1`, which Potency is on record?
Its Potency is 0.0631 µM (active).

With `COC(=O)Nc1nc2ccc(C(=O)c3cccs3)cc2[nH]1` as the compound, how does the Potency read?
The Potency was 0.794 µM (active).

Which Potency does the source give for `CCCN(C#N)c1nc(NCC)nc(NC(C)C)n1` here?
Its Potency is 12.6 µM (active).

For `CC1(C)Cc2c(sc3nc(SCC#N)n(C4CCCCC4)c(=O)c23)CO1`, which Potency is on record?
The Potency was 20 µM (active).

With `O=C(c1cc(S(=O)(=O)N2CCOCC2)ccc1F)N1CCCc2ccccc21` as the compound, how does the Potency read?
The Potency was “inactive”.

For `Cc1cc(Nc2ccc3ccccc3c2)n2ncnc2n1`, which Potency is on record?
The Potency was “inactive”.

Which Potency does the source give for `Fc1ccc(CSc2ncnc3c2oc2ccccc23)cc1` here?
The Potency was 10 µM (active).

Which Potency does the source give for `Cc1ccc(-n2ncc3c(=O)[nH]c(SCC(=O)N4CCOCC4)nc32)cc1` here?
The Potency was “inactive”.

With `CN(C)c1nc(N(C)C)nc(N(C)C)n1` as the compound, how does the Potency read?
The Potency was “inactive”.

Which Potency does the source give for `CCCN(CCC)CCNC(=O)c1cc2c(=O)n(C)c3ccccc3c2n1C` here?
Its Potency is “inactive”.

For `CCN(C(=O)c1cn(C)c(=O)c2cc(OC)c(OC)cc12)c1cc(OC)ccc1OC`, which Potency is on record?
Its Potency is “inactive”.

With `Cn1c(C(=O)NCCCN2CCCC2=O)cc2c(=O)n(C)c3ccccc3c21` as the compound, how does the Potency read?
Its Potency is 25.1 µM (active).

With `CCOC(=O)C1=C(CN2CCC(C)CC2)NC(=O)NC1c1ccc(Cl)cc1` (stereo not given) as the compound, how does the Potency read?
Its Potency is 12.6 µM (active).

With `COC(=O)c1ccc(CSc2nc3c(cnn3-c3ccc(F)cc3)c(=O)[nH]2)o1` as the compound, how does the Potency read?
Its Potency is 15.8 µM (active).

For `CCOC(=O)c1ccccc1NC(=O)c1cc(S(=O)(=O)N2CCOCC2)ccc1F`, which Potency is on record?
Its Potency is 12.6 µM (active).

For `Cn1c(/C(C#N)=C/C2CC=CCC2)nc2ccccc21` (stereo not given), which Potency is on record?
The Potency was “inactive”.

Which Potency does the source give for `O=c1[nH]c(SCc2ccccc2Cl)nc2c1cnn2-c1ccccc1` here?
The Potency was 3.98 µM (active).

Which Potency does the source give for `Cc1cc(C)n(-c2nc(Nc3ccccc3)nc(-n3nc(C)cc3C)n2)n1` here?
Its Potency is “inactive”.

With `CCc1nc(Nc2ccc3nccnc3c2)c2oc3ccccc3c2n1` as the compound, how does the Potency read?
Its Potency is 1.58 µM (active).

Which Potency does the source give for `CCOc1ccc(C2c3c(oc4ccccc4c3=O)C(=O)N2c2ccc(C)cn2)cc1OC` (stereo not given) here?
The Potency was 15.8 µM (active).

With `COc1ccc(CCNC(=O)CSc2nc(C)nc3c2oc2ccccc23)cc1OC` as the compound, how does the Potency read?
Its Potency is 12.6 µM (active).
